IL-1B inflam inh – inflammasome signaling inhibition, IL-1 beta readout | AID 743279 | activity change, % at 57.5 µM | THP-1 LPS/ATP IL-1B secretion, AlphaLISA, 16 h; active compounds read low | 4.7% of 360,000 active; in the data active means activity change below about -50%; inconclusive means mostly about -30% to -49%; further: on the % scale 0 is the no-effect control and ±100 the full control effect
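THP-1 cells pretreated 1 hr with compounds (up to 57.5 uM final), then stimulated with LPS (250 ng/mL final) plus ATP (1.25 mM final); secreted IL-1B measured by AlphaLISA after 16 hr, decreased signal indicating inhibition.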
HepG2 tox – counter-screen for TGF-b inhibitors: cytotoxicity in HepG2 cells; HepG2 CAGA-GFP viability, ATP luminescence, 18 h; Potency, µM (highest dose often 46.1 µM), for inactives: at the highest dose activity change, negative = cytotoxicity, actives largely listed as cytotoxic; 0.76% of 410,000 active; further: potency means the concentration at half of the fitted maximal effect
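HepG2 CAGA-GFP cells (1000/well, DMEM with 1% FBS) received compound, then TGF-beta at 500 pg/mL final, and were incubated 18 hours at 37 degrees C. Viability was read by CellTiter-Glo luminescence. Media-only wells were set as complete cell-killing and DMSO as no toxicity.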
TGFb inhibitor – inhibitors of TGF-b signaling | Potency, µM (top dose mostly 46.1 µM), for inactives: top-dose activity, negative = inhibition, hits mostly inhibitors | 1.2% of 410,000 active | HepG2 CAGA-GFP TGF-b/SMAD3 reporter, GFP fluorescence, 18 h; TGF-beta stimulated, 500 pg/mL final; further: potency means the concentration at half of the fitted maximal effect; on the % scale 0 is the no-effect control and ±100 the full control effect; nearly all actives have a fitted effect of over 65% in size
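TGF-beta reporter screen: HEPG2 CAGA-GFP, 1% FBS, 500 pg/mL TGF-beta final, 18 h; per-cell GFP summed per well; curves fitted and categorized by class.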
DT40 TDP1 no CPT – qHTS for Inhibitors of human tyrosyl-DNA phosphodiesterase 1 (TDP1): qHTS in cells in absence of CPT. DT40 Tdp1-/- hTDP1 cells, no CPT, ATP luminescence, 48 h. Potency, µM (titrated, usually from 46.2 µM), inactives show top-dose activity change, negative = growth inhibition, actives largely listed as inhibitors. 15% of 420,000 active; further: potency means the concentration at half of the fitted maximal effect; on the % scale 0 is the no-effect control and ±100 the full control effect; nearly all actives have a fitted effect of over 55% in size
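Cells were dispensed at 400 per well, compounds added by pin tool, plates incubated ≥48 hr at 37 °C, then CellTiter-Glo added for 30 min at room temperature before luminescence reading. Line: DT40 Tdp1-/- complemented with hTDP1; camptothecin omitted.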
S-ASM inh – inhibitors of human secretory acid sphingomyelinase; placental ASM, HMU-PC fluorogenic substrate, 60 min; Potency, µM (titrated, usually from 57.5 µM), for the others: top-dose activity change, negative = inhibition, actives largely listed as inhibitors; 0.006% of 340,000 active; AID 504937; further: potency means the concentration at half of the fitted maximal effect
Target sequence (P17405 47-631 limits assumed): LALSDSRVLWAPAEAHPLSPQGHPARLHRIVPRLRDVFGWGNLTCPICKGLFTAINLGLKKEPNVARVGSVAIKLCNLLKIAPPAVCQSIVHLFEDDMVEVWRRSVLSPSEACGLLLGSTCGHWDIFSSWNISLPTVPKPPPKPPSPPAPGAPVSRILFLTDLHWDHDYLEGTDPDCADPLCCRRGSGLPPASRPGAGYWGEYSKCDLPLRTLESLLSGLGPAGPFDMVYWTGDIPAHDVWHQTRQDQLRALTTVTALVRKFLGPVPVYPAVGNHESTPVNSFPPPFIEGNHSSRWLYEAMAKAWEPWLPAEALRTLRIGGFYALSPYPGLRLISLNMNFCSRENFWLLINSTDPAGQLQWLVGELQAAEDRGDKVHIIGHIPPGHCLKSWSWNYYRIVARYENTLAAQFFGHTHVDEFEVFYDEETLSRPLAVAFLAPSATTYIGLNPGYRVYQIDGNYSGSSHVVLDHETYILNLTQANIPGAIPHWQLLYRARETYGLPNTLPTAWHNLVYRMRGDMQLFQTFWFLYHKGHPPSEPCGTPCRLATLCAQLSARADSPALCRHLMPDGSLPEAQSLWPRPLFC
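Fluorescence read-out (Ex 386 nm, Em 447 nm) after stopping the reaction at pH 10. Enzyme: ASM from human placenta; substrate HMU-PC0, 9 uM final; 60 min, 37 °C. Compound preincubation 10 min, ambient temperature.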
DT40 TDP1 CPT – DT40-hTDP1 cell growth loss with CPT | chicken DT40 Tdp1-/-;hTDP1 cells + 20 nM CPT, ATP luminescence, 48 h | Potency, µM (top dose mostly 46.2 µM), for the others: at the highest dose activity change, negative = growth inhibition, hits mostly inhibitors | 12% of 420,000 active | AID 686979; further: potency means the concentration at half of the fitted maximal effect; on the % scale 0 is the no-effect control and ±100 the full control effect; nearly all actives have a fitted effect of over 55% in size
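Chicken DT40 Tdp1-/- cells complemented with human TDP1, 400 cells/well, exposed to compounds plus 20 nM camptothecin for at least 48 h at 37 C; viability read as ATP content by CellTiter-Glo luminescence.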
* hit, by the source's call; ? = inconclusive; . = no result shown; [ ] = another dose, or the depositor's remark. An excerpt weighted towards active compounds, which were near 19% of everything screened. Unless noted, the call rests on the fitted dose curve; in most records, active means well fitted curve in the direction sought with a large enough effect; inconclusive means small, poorly fitted or top-dose-only effect, or another doubt; inactive means no such curve, though single readings can be large; an effect the other way counts as inactive or inconclusive.

SMILES | IL-1B inflam inh | HepG2 tox | TGFb inhibitor | DT40 TDP1 no CPT | S-ASM inh | DT40 TDP1 CPT
N=c1c2c(-c3ccccc3)c(-c3ccccc3)n(Cc3ccco3)c2ncn1CCCN1CCOCC1 | -96.3* | -40.6% | ? | 3.66µM* | 5.8% | ?
O=c1[nH]c(=O)n(Cc2ccccc2)c2nc(-c3ccc(Oc4ccc(F)cc4)c([N+](=O)[O-])c3)n(CCO)c12 | -23.1 | -54.3% | 12.6µM* | 18.4µM* | -13.2% | 16.4µM*
Cc1noc(N)c1C1(O)C(=O)N(C(C)C)c2ccccc21 (centres undefined) | -0.8 | -18.9% | 1.7% | -3.4% | -3.0% | 6.7%
COc1cc2ncnc(NCc3ccco3)c2cc1OC | -10.5 | -10.5% | -8.8% | ? | 3.5% | 18.4µM*
Cc1ccccc1Cn1c(=O)n(Cc2ccc3c(c2)OCO3)c(=O)c2oc3ccccc3c21 | . | -2.3% | 4.9% | -0.5% | . | 3.4%
O=C(NCCCOc1cccc(CN2CCCCC2)c1)c1ccc(Cl)c(Cl)c1 | ? | -32.4% | 1.4% | 13µM* | -2.4% | 18.4µM*
CCC(C)[C@H]1CNCCN1CCc1cccc2ccccc12 (some centres undefined) | -7.4 | -31.7% | 12.9% | ? | 8.1% | 16.4µM*
COc1ccccc1NC(=O)CN1CCC(c2nc3ccccc3[nH]2)CC1 | 27.4 | 1.4% | -0.3% | 14.6µM* | -1.6% | ?
Cc1ccc(C(=O)C=Cc2ccc3c(c2)OCO3)c(C)c1 | ? | -25.5% | 0.4% | ? | . | ?
CCOC(=O)c1ccc2c(c1)N(Cc1ccccc1C)C(=O)c1ccccc1S2=O (centres undefined) | -8.3 | 1.7% | -23.8% | ? | -6.0% | 14.1µM*
CC1(c2nc3ccccc3[nH]2)c2ccccc2C(=O)N1Cc1ccccc1 (centres undefined) | 0.0 | . | . | ? | . | ?
COc1ccc(-c2cc(C(F)(F)F)nc(S(=O)(=O)CCCC(=O)Nc3cccnc3Cl)n2)cc1OC | -107.2* | -1.6% | ? | 3.66µM* | 60.1% | 2.31µM*
COc1ccc(-c2cc(C(=O)NCC3CCCCC3)[nH]n2)c(C)c1 | -8.7 | -20.3% | 0.1% | ? | . | ?
CCOC(=O)c1c(C)[nH]c(N=Nc2cccc(C)c2)c1C | -5.2 | -72.3% | ? | -24.6% | -24.5% | ?
COc1ccc(S(=O)(=O)NNC(=O)C2Cc3c(ccc4ccccc34)O2)cc1 (centres undefined) | 21.6 | -12.8% | -22.4% | 20.6µM* | -6.4% | 16.4µM*
COC(=O)CNC(=O)CSc1nc2sc(-c3ccccc3)cc2c(=O)n1-c1ccccc1 | -66.3* | -75.2% | -6.7% | -27.2% | -0.5% | ?
COc1cc2c(cc1OC)C(c1ccc3c(c1)OCO3)C1=C(CC(C)(C)CC1=O)N2 (centres undefined) | -54.4* | 3.5% | -0.9% | ? | 377.4% | ?
Cc1ccc(C(=O)NN2C(=O)C3C4C=CC([C@@H]3C2=O)C42CC2)cc1 (some centres undefined) | 30.4 | -0.2% | -1.2% | -3.6% | 3.8% | -0.6%
CCC(C)NCCOCCOc1cc(C)c(Cl)c(C)c1 (centres undefined) | ? | -14.3% | -23.0% | 14.6µM* | 2.9% | 25.9µM*
O=C(O)c1cc(C(=O)O)cc(N2C(=O)CSC2=S)c1 | 0.0 | -2.1% | -3.0% | 24.7% | 7.8% | 4.1%
O=C(NCCCN1CCCC1)c1ccc2c(c1)N(Cc1ccccc1F)C(=O)c1ccccc1S2=O (centres undefined) | -28.1 | -24.7% | 12.6% | ? | 4.3% | -26.6%
CC1(C(=O)NCc2ccc3c(c2)OCO3)CCN1C(=O)CCc1ccc(Cl)cc1Cl (centres undefined) | -14.9 | -1.4% | -1.9% | 14.6µM* | . | 20.6µM*
O=C(CSc1nc(=O)n(CCN2CCOCC2)c2c1CCC2)Nc1cccc(Cl)c1 | . | -37.5% | -23.3% | -18.0% | . | -10.3%
CCN(CC)S(=O)(=O)c1ccc(F)c(C(=O)OC2CC(C)OC2=O)c1 (centres undefined) | -7.7 | -17.5% | 19.5% | -11.4% | -2.8% | 1.3%
COc1cc2oc3ccc(C#Cc4ccc(N)cc4)cc3c(=O)c2cc1OC | -22.6 | -37.1% | -15.8% | ? | -5.8% | ?
SMILES | IL-1B inflam inh | HepG2 tox | TGFb inhibitor | DT40 TDP1 no CPT | S-ASM inh | DT40 TDP1 CPT
c1ccc(N=NC2=NN(c3ccccc3)CS2)cc1 | -16.8 | -53.1% | ? | 5.8µM* | . | ?
CC(=O)N/C(=C\c1ccccc1)C(=O)OCC(=O)c1c(N)n(C)c(=O)n(C)c1=O | 10.0 | 2.6% | -1.5% | 6.2% | 10.6% | 16.4%
CCOc1ccc(CN2CCN(Cc3cnc(-c4ccccc4)s3)CC2CCO)cc1 (centres undefined) | 8.2 | -19.7% | ? | 20.6µM* | -1.4% | ?
Cc1nn(-c2ccccc2)c(-c2ccccc2[N+](=O)[O-])c1CC#N | 9.6 | -13.0% | 3.7% | 16.4µM* | . | ?
CC(=O)Nc1ccc(NC(=O)C(C)OC(=O)C2CCN(S(=O)(=O)c3ccccc3C(F)(F)F)CC2)cc1 (centres undefined) | 15.2 | -2.2% | -9.9% | -24.9% | -4.1% | -20.1%
O=C(CSc1ccccc1)NCC1(N2CCCCC2)CCCCC1 | 3.0 | -4.1% | -4.9% | ? | 3.4% | ?
CC(NC(=O)N1CCOCC1)c1ccccc1 (centres undefined) | 28.1 | -1.5% | 1.0% | 13.4% | 4.3% | 26.2%
Oc1ccc(-c2cn3cc(C(F)(F)F)ccc3n2)cc1 | -14.0 | -21.1% | 1.4% | ? | 13.7% | ?

Bioassay records from PubChem.
